# Compound activity: PubChem BioAssay, National Center for Advancing Translational Sciences (NCATS)
# In the library only some 9.3% were active in any assay of this set; here they are far more common.
# ELG1 repair inh – qHTS screen for small molecules that inhibit ELG1-dependent DNA repair in human embryonic kidney (HEK293T) cells expressing luciferase-tagged ELG1; HEK293T ELG1-luciferase reporter, luminescence, 16 h; DNA damage induced by 5-fluorouridine; actives 2.3% (n = 330,000); Potency, µM (top dose mostly 46.1 µM), for the others: at the top dose activity change, negative = inhibition, hits mostly inhibitors; AID 504467, 2011; note: % is set by controls: 0 for no effect and ±100 for the full control effect; nearly all actives have a fitted effect of over 55% in size
#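 DMSO vehicle served as the neutral condition. Each well held 2,000 cells given 5-fluorouridine plus compound; after 16 hr at 37 °C/5% CO2, ONE-Glo was added and luciferase measured 30 min later.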
# SMN2 splice enh – qHTS Assay for Enhancers of SMN2 Splice Variant Expression. HEK293 SMN2-luciferase splicing reporter, luminescence, 30-36 h. actives 2.8% (n = 210,000). Potency, µM (doses to about 46.1 µM), without a hit: at the highest dose activity change, positive = activation, actives largely listed as activators; note: % of control where 0% means no effect; nearly all actives have a fitted effect of over 55% in size
#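 qHTS luciferase splicing reporter: luminescence rises when SMN2 exon 7 is included in transfected HEK293 cells. Compound exposure lasted 30-36 h at 37C, with 4.5 mM final sodium butyrate as control, followed by a ONE-Glo read.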
# FLuc counter – qHTS profiling assay for firefly luciferase inhibitor/activator using purifed enzyme and Km concentrations of substrates (counterscreen for miR-21 project) | AID 588342, 2011 | Potency, µM (doses to about 57.5 µM), without a hit: at the top dose activity change, negative = inhibition, most hits filed as inhibitors | actives 6.9% (n = 360,000) | purified FLuc, Km substrates, luminescence inhibition;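 note: plate controls were vehicle for no effect and reference inhibitor for full effect; nearly all actives have a fitted effect of over 55% in size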
# Target sequence (P08659 whole entry, looked up): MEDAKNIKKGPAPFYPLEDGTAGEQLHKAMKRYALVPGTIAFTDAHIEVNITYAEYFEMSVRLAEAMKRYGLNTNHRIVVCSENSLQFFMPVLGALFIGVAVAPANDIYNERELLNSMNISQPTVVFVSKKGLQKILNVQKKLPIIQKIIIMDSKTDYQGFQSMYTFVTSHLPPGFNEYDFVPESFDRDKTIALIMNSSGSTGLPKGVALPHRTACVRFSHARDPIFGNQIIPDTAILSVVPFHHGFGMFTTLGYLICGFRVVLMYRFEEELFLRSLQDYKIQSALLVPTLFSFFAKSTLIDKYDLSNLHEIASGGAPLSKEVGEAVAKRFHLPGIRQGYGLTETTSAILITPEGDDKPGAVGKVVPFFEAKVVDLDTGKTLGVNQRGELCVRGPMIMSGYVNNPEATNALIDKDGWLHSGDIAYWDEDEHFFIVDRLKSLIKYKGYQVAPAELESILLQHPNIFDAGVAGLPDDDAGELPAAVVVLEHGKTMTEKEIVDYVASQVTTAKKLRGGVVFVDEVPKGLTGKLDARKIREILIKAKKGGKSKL
#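 Purified P. pyralis luciferase (10nM final) with 10uM D-luciferin and 10uM ATP (Km levels) in 50mM Tris acetate pH 7.5, 10mM Mg acetate, 0.01% Tween-20, 0.05% BSA; qHTS 6-point titration, ~60 µM downward; luminescence read.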
# NPC1 promoter act – qHTS Assay for NPC1 Promoter Activators. Huh7 NPC1 promoter luciferase reporter, 24 h. Potency, µM (top dose mostly 9.22 µM), for the others: at the highest dose activation, actives largely listed as activators. actives 2.4% (n = 320,000); note: % of control where 0% means no effect; nearly all actives have a fitted effect of over 60% in size
#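 NPC1 promoter–luciferase Huh7 cells; 24 h compound; luminescence.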
# Rab9 prom act – qHTS Assay for Rab9 Promoter Activators; AID 485297, 2010; Huh7 Rab9 promoter-luciferase reporter, luminescence, 24 h; Potency, µM (top dose mostly 9.22 µM), inactives show top-dose activation, negative = inhibition, hits mostly activators; actives 2.8% (n = 320,000); note: % of control where 0% means no effect; nearly all actives have a fitted effect of over 60% in size
#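 Using Huh7 cells stably transfected with Rab9 promoter–luciferase, compounds were incubated 24 h at 37 °C, 5% CO2; luciferase luminescence was read 10 min after reagent addition.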
# ELG1 genotox – qHTS screen for small molecules that induce genotoxicity in human embryonic kidney (HEK293T) cells expressing luciferase-tagged ELG1; HEK293T ELG1-luciferase reporter, luminescence, 16 h; actives 1.3% (n = 330,000); Potency, µM (doses to about 46 µM), without a hit: top-dose activity change, positive = activation, most hits filed as activators; note: % of control where 0% means no effect; nearly all actives have a fitted effect of over 60% in size
#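 Quantitative HTS format in 1536-well plates. HEK293T ELG1-luciferase reporter cells receive test compound and are incubated 16 hr at 37 °C, 5% CO2; ONE-Glo added, 30 min room temperature, then luminescence read.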
# Numbers without * were called inactive; ? = inconclusive; nt = no result shown; [ ] = remark or other dose. Calls come from the whole dose curve; as a rule, active = well fitted curve in the direction sought with a large enough effect; inconclusive = small, poorly fitted or top-dose-only effect, or another doubt; inactive = no such curve, though single readings can be large; an effect the other way counts as inactive or inconclusive. Potency is the fitted concentration of half-maximal effect.
SMILES,ELG1 repair inh,SMN2 splice enh,FLuc counter,NPC1 promoter act,Rab9 prom act,ELG1 genotox
CCc1ccc(-c2cc(C(=O)N/N=C/c3ccccn3)[nH]n2)cc1,19%,-33%,7.6µM*,8%,12%,-5%
N/C(=N\OC(=O)C1CCCCC1)c1ccncc1,?,nt,?,3%,-3%,10%
O=C(Nc1ccc2nsnc2c1)c1ccc2c(c1)OCO2,?,5.6µM*,1.3µM*,0.63µM*,0.45µM*,1.2µM*
Cc1cccc(OCC(=O)O/N=C(\N)c2ccc(Cl)cc2)c1,12%,-13%,-18%,-6%,3%,1%
CC(=O)c1sc(Nc2cccc(C)c2)nc1C,?,?,21µM*,20%,?,?
CCC(=O)N1c2ccccc2CC1C(=O)NCCc1ccc(SC)cc1 (centres undefined),nt,nt,-2%,nt,nt,nt
CCOC(=O)c1c(C)oc2nc(C)nc(NCCc3ccc(S(N)(=O)=O)cc3)c12,nt,nt,-9%,nt,nt,nt
CS(=O)(=O)c1ccc(NC(=O)C2CCCN(C(=O)c3ccc(Cl)cc3)C2)cc1 (centres undefined),-5%,nt,4%,1%,-1%,-4%
Cc1c(CC(=O)NCC(=O)O)c(=O)oc2cc3c(cc12)CCC(C)(C)O3,6%,nt,?,0%,3%,0%
CC1(C)N=C(N)N=C(N)N1c1ccc(OCCCOc2ccccc2)c(Cl)c1,2.6µM*,nt,-2%,-27%,-35%,-8%
O=C(/C=C/NNC(=O)c1ccccc1)c1ccc(Br)cc1,12%,4%,27µM*,7%,0%,?
COc1ccc(Cl)cc1NC(=O)c1cc2ccccn2n1,nt,nt,-2%,nt,nt,nt
COc1cc(NC(=O)Cc2ccccc2)c(C(=O)O)cc1OC,-4%,nt,-15%,-2%,-4%,4%
O=C(C1CCN(c2ccc(N3CCOCC3)nn2)CC1)N1CCN(c2ccc(F)cc2)CC1,16µM*,-35%,3%,-1%,-3%,-4%
Cc1ccc2nc(-c3cccc(S(=O)(=O)N(C)C)c3)cn2c1,?,16%,?,?,3.2µM*,12%
COc1ccc2nc(NC(=O)C3CCCN(S(=O)(=O)c4cccc5nonc45)C3)sc2c1 (centres undefined),26µM*,-17%,-15%,1%,-1%,-3%
O=C(Nc1ccccc1Cl)c1ccc2ccccc2c1,-6%,nt,-8%,-8%,0%,4%
Cc1ccc(NC(=S)NC(=O)c2ccccc2)cc1NC(=S)NC(=O)c1ccccc1,?,nt,-17%,?,1.8µM*,?
CC(C)OC(=O)c1cc(NC(=O)c2nn(C)cc2Br)cc(C(=O)OC(C)C)c1,-1%,7%,-1%,-4%,-3%,7%
Cc1cnc(C(=O)Nc2ccccc2F)cn1,?,?,24µM*,3.5µM*,18%[1.84 µM],16µM*
Cc1ccc(CNC(=O)CCCn2nc(C)n3ccnc3c2=O)cc1,17%,nt,2%,2%,2%,6%
COCCNC(=O)C1CCN(Cc2cc3ccccc3n2Cc2ccc(C)cc2)CC1,nt,nt,-3%,nt,nt,nt
Cc1ccc(OCCCCn2cnc3ccccc32)c(C)c1,-17%,-76%,11µM*,2%,-1%,4%
CCOC(=O)c1ccc(N2N=C(C)/C(=C/C=C/c3ccco3)C2=O)cc1,14%,7%,?,-6%,-2%,18%
CN(C)/C=C(\C#N)C(=O)Nc1ccc(F)c(Cl)c1,?,nt,?,3.5µM*,3.2µM*,?
